# Results published in article PMC7862700, “An all-to-all approach to the identification of sequence-specific readers for epigenetic DNA modifications on cytosine”.
# Key:
# Assay in all cases: DAPPL (digital affinity profiling via proximity ligation, sequencing); 10 mM Tris-HCl pH 7.5, 50 mM NaCl, 1 mM DTT, 4% glycerol, room temperature, 30 min; GST-TFs on glutathione beads, 16-mer random dsDNA library, 0.1% formaldehyde crosslink after washing; high values mean tight binding
# FLI1 = biological target: T1, FLI1 (Homo sapiens, UniProt Q01543 1-452); settings: protein: recombinant; tags: N-terminal GST; dsDNA, one strand shown
# T1 sequence: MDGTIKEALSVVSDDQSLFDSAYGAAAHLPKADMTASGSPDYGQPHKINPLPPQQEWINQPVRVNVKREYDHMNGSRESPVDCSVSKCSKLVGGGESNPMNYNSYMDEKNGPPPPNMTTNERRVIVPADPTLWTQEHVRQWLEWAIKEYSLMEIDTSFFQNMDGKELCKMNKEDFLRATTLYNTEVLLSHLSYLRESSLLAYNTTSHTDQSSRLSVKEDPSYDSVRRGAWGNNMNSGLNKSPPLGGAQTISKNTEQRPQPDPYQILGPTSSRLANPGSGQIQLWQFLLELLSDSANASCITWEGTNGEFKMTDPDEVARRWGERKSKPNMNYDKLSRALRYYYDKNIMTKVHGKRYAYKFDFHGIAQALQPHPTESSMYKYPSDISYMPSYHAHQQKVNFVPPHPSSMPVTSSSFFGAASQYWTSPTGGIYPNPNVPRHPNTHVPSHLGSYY
# In short: (§1)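 Each value of binding signal is a hexamer's read frequency for a factor divided by the same hexamer's frequency in the tag-only sample. Barcoded, bead-captured GST fusions of human transcription factors made in yeast were pooled with that sample and incubated with 200 nmole of a random double-stranded 16-mer DNA library in Tris/NaCl/DTT/glycerol buffer at room temperature for 30 min. Washing, 0.1% formaldehyde crosslinking, proximity ligation, PCR and Illumina NextSeq500 sequencing followed.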
# ELK1 = biological target: T2, ELK1 (Homo sapiens, UniProt P19419 1-428); settings: protein: recombinant; tags: N-terminal GST; dsDNA, one strand shown
# T2 sequence: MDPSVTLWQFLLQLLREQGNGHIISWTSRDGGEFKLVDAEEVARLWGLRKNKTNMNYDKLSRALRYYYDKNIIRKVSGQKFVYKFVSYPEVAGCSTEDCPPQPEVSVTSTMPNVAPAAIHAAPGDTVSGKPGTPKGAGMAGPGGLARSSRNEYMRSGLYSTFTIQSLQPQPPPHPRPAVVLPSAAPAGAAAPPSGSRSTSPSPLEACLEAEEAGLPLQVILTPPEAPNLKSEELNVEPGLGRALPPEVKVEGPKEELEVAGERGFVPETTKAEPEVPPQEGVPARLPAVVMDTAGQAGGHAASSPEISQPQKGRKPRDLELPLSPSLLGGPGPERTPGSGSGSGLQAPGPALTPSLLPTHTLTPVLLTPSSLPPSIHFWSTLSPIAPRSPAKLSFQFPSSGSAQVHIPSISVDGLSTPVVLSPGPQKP
# In short: as §1
# GABPA = biological target: T3, GABPA (Homo sapiens, UniProt Q06546 1-454); settings: protein: recombinant; tags: N-terminal GST; dsDNA, one strand shown
# T3 sequence: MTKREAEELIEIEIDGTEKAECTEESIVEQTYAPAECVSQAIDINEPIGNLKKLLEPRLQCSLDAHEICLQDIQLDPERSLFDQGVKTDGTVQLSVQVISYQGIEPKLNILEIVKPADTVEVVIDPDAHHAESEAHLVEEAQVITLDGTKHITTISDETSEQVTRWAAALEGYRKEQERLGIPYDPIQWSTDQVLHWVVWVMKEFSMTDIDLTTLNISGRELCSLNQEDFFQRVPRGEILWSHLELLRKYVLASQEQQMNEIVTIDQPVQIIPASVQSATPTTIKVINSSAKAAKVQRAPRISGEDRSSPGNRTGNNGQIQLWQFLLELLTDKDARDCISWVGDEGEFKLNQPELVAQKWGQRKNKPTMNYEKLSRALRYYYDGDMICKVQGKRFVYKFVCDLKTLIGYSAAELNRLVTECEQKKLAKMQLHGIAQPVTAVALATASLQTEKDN
# In short: as §1
# ERG = biological target: T4, ERG (Homo sapiens, UniProt P11308 1-479); settings: protein: recombinant; tags: N-terminal GST; dsDNA, one strand shown
# T4 sequence: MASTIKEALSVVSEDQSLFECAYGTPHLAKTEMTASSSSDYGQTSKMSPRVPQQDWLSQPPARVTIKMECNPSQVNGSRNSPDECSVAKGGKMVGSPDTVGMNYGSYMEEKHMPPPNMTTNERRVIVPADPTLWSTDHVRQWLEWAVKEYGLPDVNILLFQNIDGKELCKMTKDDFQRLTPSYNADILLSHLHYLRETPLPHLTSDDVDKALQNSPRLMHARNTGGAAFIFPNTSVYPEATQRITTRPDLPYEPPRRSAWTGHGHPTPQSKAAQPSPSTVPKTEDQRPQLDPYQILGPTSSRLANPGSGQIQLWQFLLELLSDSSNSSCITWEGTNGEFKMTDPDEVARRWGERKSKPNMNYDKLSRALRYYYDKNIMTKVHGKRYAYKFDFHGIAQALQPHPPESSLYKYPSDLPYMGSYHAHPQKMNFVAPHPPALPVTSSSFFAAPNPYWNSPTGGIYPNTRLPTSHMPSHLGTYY
# In short: as §1
# ELF1 = ELF1 (Homo sapiens, UniProt P32519 1-619); settings: protein: recombinant; tags: N-terminal GST; dsDNA, one strand shown
# In short: as §1
# EHF = biological target: T5, EHF (Homo sapiens, UniProt Q9NZC4 1-300); settings: protein: recombinant; tags: N-terminal GST; dsDNA, one strand shown
# T5 sequence: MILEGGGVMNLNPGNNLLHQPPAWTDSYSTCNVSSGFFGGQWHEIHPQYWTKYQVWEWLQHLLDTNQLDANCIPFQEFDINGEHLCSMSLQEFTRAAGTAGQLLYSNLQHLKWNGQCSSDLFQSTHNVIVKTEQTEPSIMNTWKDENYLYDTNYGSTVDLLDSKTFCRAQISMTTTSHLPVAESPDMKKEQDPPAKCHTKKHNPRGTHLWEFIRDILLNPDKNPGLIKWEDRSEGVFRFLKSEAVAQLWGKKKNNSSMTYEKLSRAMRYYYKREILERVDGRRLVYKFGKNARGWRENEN
# In short: as §1
# SPI1 = SPI1 (Homo sapiens, UniProt P17947 1-270); settings: protein: recombinant; tags: N-terminal GST; dsDNA, one strand shown
# In short: as §1
# SPIB = SPIB (Homo sapiens, UniProt Q01892 1-262); settings: protein: recombinant; tags: N-terminal GST; dsDNA, one strand shown
# In short: as §1
# ELK3 = biological target: T6, ELK3 (Homo sapiens, UniProt P41970 1-407); settings: protein: recombinant; tags: N-terminal GST; dsDNA, one strand shown
# T6 sequence: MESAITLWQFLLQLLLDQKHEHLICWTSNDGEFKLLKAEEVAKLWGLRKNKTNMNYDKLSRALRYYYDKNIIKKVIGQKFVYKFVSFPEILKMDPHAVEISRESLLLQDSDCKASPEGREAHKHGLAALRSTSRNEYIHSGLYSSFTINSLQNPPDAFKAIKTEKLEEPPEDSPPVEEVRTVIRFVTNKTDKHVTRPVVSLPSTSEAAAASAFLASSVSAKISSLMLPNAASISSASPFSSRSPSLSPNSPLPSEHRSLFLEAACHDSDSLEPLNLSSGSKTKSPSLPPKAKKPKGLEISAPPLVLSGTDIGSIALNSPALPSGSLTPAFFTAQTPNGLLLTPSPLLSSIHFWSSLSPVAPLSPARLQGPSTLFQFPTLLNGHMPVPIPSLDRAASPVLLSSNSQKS
# In short: as §1
# FEV = biological target: T7, FEV (Homo sapiens, UniProt Q99581 1-238); settings: protein: recombinant; tags: N-terminal GST; dsDNA, one strand shown
# T7 sequence: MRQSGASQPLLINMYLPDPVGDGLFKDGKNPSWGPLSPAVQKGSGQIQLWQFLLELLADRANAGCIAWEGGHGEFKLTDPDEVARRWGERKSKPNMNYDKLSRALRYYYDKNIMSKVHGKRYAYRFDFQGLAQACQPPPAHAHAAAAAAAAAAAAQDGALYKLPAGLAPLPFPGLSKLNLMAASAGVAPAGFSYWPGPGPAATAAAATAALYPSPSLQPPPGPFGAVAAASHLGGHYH
# In short: as §1
# ETV5 = ETV5 (Homo sapiens, UniProt P41161 1-510); settings: protein: recombinant; tags: N-terminal GST; dsDNA, one strand shown
# In short: as §1
# HSF1 = HSF1 (Homo sapiens, UniProt Q00613 1-529); settings: protein: recombinant; tags: N-terminal GST; chain copies: 3; dsDNA, one strand shown
# In short: as §1
# SPIC = biological target: T8, SPIC (Homo sapiens, UniProt Q8N5J4 1-248); settings: protein: recombinant; tags: N-terminal GST; dsDNA, one strand shown
# T8 sequence: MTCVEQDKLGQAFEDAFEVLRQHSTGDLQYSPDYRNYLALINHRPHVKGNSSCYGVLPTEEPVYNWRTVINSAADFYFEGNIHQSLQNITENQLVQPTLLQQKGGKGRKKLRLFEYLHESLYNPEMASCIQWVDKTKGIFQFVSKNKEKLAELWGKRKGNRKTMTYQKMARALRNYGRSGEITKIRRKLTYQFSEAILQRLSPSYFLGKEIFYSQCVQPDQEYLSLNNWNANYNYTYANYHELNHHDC
# In short: as §1
# ELF4 = ELF4 (Homo sapiens, UniProt Q99607 1-663); settings: protein: recombinant; tags: N-terminal GST; dsDNA, one strand shown
# In short: as §1
# ELK4 = biological target: T9, ELK4 (Homo sapiens, UniProt P28324-2 1-405); settings: protein: recombinant; tags: N-terminal GST; dsDNA, one strand shown
# T9 sequence: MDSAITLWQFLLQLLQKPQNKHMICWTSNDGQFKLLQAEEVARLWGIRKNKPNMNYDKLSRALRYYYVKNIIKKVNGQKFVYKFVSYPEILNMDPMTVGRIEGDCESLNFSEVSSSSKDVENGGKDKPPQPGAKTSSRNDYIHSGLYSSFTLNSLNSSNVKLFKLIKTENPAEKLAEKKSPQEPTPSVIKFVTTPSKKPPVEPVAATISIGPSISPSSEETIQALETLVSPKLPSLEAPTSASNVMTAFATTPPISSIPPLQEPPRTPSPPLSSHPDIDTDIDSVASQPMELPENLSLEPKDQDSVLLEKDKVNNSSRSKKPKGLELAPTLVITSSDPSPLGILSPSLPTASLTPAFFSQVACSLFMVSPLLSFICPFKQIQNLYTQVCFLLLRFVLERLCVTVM
# In short: as §1
# ETV2 = biological target: T10, ETV2 (Homo sapiens, UniProt O00321 1-342); settings: protein: recombinant; tags: N-terminal GST; dsDNA, one strand shown
# T10 sequence: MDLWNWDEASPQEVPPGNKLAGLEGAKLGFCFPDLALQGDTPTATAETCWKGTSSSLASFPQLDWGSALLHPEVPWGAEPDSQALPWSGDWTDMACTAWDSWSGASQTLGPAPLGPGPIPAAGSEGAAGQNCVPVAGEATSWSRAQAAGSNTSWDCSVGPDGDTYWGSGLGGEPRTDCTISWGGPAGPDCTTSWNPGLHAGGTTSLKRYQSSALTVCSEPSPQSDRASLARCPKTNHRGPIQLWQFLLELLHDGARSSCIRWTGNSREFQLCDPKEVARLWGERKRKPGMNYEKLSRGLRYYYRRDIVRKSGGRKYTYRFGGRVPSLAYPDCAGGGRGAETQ
# In short: as §1
# ELF3 = biological target: T11, ELF3 (Homo sapiens, UniProt P78545 1-371); settings: protein: recombinant; tags: N-terminal GST; dsDNA, one strand shown
# T11 sequence: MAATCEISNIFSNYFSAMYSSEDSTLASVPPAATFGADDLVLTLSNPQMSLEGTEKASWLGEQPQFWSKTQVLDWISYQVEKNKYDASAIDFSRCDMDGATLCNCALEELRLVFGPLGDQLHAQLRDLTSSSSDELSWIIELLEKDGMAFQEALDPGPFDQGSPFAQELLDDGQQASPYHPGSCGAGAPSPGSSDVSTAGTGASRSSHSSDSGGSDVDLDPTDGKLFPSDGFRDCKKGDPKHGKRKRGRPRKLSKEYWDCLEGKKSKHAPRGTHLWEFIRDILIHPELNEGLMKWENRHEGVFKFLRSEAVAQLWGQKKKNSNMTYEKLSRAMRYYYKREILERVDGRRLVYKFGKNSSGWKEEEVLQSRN
# In short: as §1
# CRX = CRX (Homo sapiens, UniProt O43186 1-299); settings: protein: recombinant; tags: N-terminal GST; dsDNA, one strand shown
# In short: as §1
# ETV1 = ETV1 (Homo sapiens, UniProt P50549 1-477); settings: protein: recombinant; tags: N-terminal GST; dsDNA, one strand shown
# In short: as §1
# SPIB, sequence (Q01892 whole entry): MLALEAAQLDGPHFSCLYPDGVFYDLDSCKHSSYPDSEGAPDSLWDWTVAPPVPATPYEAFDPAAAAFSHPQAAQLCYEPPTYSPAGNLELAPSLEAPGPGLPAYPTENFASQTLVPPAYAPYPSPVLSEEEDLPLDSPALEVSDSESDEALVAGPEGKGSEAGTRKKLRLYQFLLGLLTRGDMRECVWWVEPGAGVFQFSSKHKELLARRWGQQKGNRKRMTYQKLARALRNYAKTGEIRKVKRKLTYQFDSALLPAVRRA
# HSF1, sequence (Q00613 whole entry): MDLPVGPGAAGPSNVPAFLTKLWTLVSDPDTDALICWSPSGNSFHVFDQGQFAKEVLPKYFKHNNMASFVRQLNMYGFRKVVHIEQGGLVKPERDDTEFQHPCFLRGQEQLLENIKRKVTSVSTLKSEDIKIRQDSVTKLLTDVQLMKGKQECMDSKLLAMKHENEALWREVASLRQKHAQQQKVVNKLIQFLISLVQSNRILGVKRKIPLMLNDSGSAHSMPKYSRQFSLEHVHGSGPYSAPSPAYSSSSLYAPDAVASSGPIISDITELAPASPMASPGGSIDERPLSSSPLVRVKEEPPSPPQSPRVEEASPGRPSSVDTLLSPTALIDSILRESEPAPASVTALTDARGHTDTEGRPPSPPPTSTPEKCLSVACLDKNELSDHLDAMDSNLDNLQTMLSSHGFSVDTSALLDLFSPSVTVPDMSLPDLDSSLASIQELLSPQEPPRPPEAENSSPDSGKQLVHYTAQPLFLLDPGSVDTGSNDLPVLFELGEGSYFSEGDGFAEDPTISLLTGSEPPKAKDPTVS
# ELF4, sequence (Q99607 whole entry): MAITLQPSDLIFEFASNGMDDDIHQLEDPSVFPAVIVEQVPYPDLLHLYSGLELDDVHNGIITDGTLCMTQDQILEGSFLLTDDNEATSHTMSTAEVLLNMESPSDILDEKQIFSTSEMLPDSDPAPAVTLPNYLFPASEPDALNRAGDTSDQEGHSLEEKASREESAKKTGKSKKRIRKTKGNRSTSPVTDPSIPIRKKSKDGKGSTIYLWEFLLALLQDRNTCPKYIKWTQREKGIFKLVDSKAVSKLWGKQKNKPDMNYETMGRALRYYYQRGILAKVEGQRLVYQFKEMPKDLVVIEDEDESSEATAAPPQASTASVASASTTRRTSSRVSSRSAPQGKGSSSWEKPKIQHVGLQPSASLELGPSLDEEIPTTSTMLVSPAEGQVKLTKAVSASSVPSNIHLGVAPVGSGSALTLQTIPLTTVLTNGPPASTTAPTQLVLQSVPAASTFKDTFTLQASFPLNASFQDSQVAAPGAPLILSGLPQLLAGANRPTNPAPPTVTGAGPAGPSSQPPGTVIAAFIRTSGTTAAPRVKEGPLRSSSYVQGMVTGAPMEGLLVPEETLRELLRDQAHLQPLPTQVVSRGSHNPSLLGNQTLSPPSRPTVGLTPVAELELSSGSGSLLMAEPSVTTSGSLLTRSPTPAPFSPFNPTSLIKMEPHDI
# ELF1, sequence (P32519 whole entry): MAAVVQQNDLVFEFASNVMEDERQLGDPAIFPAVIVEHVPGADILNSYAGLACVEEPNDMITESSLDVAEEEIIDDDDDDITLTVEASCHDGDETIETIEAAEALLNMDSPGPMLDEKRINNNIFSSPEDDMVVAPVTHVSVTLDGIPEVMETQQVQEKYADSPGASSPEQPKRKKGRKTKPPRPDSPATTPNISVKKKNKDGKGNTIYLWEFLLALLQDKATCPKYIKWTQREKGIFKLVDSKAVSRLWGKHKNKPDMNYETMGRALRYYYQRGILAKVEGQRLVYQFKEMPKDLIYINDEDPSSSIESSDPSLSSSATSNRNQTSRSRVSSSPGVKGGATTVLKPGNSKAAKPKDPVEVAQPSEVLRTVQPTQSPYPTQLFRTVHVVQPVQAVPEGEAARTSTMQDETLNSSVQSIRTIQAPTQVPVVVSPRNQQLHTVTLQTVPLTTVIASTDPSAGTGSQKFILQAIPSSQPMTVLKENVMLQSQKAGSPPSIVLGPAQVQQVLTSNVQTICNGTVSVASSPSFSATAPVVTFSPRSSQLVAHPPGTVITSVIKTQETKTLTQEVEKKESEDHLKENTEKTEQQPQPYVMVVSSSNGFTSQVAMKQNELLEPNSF
# CRX, sequence (O43186 whole entry): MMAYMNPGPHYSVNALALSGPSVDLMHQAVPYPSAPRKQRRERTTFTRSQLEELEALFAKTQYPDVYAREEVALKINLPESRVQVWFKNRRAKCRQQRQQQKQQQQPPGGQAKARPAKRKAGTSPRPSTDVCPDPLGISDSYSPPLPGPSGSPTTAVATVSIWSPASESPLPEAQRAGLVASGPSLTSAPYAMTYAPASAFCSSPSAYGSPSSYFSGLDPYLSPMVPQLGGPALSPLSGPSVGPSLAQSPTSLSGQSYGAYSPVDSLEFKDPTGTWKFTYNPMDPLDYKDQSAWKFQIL
# ETV1, sequence (P50549 whole entry): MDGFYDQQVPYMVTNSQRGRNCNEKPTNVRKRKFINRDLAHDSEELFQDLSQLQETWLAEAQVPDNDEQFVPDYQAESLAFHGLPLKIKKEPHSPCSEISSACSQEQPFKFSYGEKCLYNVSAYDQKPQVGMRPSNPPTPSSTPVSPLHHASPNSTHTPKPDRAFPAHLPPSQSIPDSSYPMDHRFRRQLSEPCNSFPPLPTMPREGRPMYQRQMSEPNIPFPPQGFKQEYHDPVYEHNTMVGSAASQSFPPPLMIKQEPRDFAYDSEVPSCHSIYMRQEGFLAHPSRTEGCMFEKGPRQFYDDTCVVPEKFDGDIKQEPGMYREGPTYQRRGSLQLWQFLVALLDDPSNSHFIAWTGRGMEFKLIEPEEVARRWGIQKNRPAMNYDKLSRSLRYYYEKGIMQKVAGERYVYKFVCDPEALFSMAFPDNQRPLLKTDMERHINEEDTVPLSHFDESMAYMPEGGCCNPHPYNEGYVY
# ETV5, sequence (P41161 whole entry): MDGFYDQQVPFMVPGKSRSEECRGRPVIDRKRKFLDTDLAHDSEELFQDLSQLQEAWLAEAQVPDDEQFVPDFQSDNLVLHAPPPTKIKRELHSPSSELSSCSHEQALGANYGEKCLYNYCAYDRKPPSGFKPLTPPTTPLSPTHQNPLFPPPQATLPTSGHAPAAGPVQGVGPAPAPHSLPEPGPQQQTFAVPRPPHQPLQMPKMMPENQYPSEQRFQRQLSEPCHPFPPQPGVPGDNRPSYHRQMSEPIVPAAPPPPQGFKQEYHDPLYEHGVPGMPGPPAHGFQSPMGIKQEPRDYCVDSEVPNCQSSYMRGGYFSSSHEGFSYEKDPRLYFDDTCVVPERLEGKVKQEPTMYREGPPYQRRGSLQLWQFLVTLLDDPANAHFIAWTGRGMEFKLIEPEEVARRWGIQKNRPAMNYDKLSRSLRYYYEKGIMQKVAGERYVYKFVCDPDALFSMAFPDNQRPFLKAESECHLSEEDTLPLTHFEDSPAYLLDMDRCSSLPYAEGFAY
sequence,measurement,setting,value
TTGACT,binding signal,FLI1,"1.19 fold enrichment (6-mer frequency, TF over GST control)"
same,binding signal,ELK1,"1.19 fold enrichment (6-mer frequency, TF over GST control)"
same,binding signal,GABPA,"1.15 fold enrichment (6-mer frequency, TF over GST control)"
same,binding signal,ERG,"1.18 fold enrichment (6-mer frequency, TF over GST control)"
same,binding signal,ELF1,"1.15 fold enrichment (6-mer frequency, TF over GST control)"
same,binding signal,EHF,"1.06 fold enrichment (6-mer frequency, TF over GST control)"
same,binding signal,SPI1,"1.19 fold enrichment (6-mer frequency, TF over GST control)"
same,binding signal,SPIB,"1.18 fold enrichment (6-mer frequency, TF over GST control)"
same,binding signal,ELK3,"1.03 fold enrichment (6-mer frequency, TF over GST control)"
same,binding signal,FEV,"1.15 fold enrichment (6-mer frequency, TF over GST control)"
same,binding signal,ETV5,"1.13 fold enrichment (6-mer frequency, TF over GST control)"
same,binding signal,HSF1,"1.12 fold enrichment (6-mer frequency, TF over GST control)"
same,binding signal,SPIC,"1.15 fold enrichment (6-mer frequency, TF over GST control)"
same,binding signal,ELF4,"1.21 fold enrichment (6-mer frequency, TF over GST control)"
same,binding signal,ELK4,"1.3 fold enrichment (6-mer frequency, TF over GST control)"
same,binding signal,ETV2,"1.27 fold enrichment (6-mer frequency, TF over GST control)"
same,binding signal,ELF3,"1.15 fold enrichment (6-mer frequency, TF over GST control)"
same,binding signal,CRX,"1.09 fold enrichment (6-mer frequency, TF over GST control)"
same,binding signal,ETV1,"1.18 fold enrichment (6-mer frequency, TF over GST control)"
